Screening data (PubChem)
Compounds with a hit are over-represented: about 12% of the library has one in this group of screens.
Pf growth 96h – Primary qHTS for delayed death inhibitors of the malarial parasite plastid, 96 hour incubation | P. falciparum luciferase reporter growth, 96 h | actives 6.9% (n = 320,000) | Potency, µM (highest dose often 28.7 µM), hits mostly inhibitors
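Infected RBCs, 2% Hct / 0.05% parasitemia final; luciferase-reporter P. falciparum; cpd 96 h, 37 C, 5% CO2; luciferase detection reagent; luminescence.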
Sm TGR inh – qHTS Assay for the Inhibitors of Schistosoma Mansoni Peroxiredoxins; Potency, µM (series often up to 114 µM), actives largely listed as inhibitors; AID 485364, 2010; actives 3% (n = 360,000); purified TGR, DTNB reduction, TNB absorbance 405 nm; Schistosoma mansoni thioredoxin glutathione reductase (TGR), Q962Y6; further: nearly all actives have a fitted effect of over 60% in size
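TGR 20 nM + NADPH 100 uM (dispensed conc.), cpd preinc 15 min RT; start with NADPH (500 uM addition) then DTNB (15 mM addition). Kinetic TNB absorbance, 405 nm filter. Four-parameter Hill fit across titration.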
Pf growth 48h – Primary qHTS for delayed death inhibitors of the malarial parasite plastid, 48 hour incubation; P. falciparum luciferase growth in erythrocytes, 48 h; Potency, µM (top dose mostly 28.7 µM), hits mostly inhibitors; AID 504832, 2011; actives 5.9% (n = 310,000)
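Firefly luciferase activity from engineered P. falciparum reports growth; inhibitors lower the luminescent signal. Cultures contained 2% hematocrit erythrocytes at 0.1% final parasitemia.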
AmpC detergent – qHTS Inhibitors of AmpC Beta-Lactamase (assay with detergent); P00811; AmpC hydrolysis of nitrocefin, absorbance 480 nm, 0.01% Triton; Potency, µM (series often up to 114 µM), actives largely listed as inhibitors; actives 0.041% (n = 370,000); further: nearly all actives have a fitted effect of over 25% in size
Target sequence (P00811 whole entry, looked up): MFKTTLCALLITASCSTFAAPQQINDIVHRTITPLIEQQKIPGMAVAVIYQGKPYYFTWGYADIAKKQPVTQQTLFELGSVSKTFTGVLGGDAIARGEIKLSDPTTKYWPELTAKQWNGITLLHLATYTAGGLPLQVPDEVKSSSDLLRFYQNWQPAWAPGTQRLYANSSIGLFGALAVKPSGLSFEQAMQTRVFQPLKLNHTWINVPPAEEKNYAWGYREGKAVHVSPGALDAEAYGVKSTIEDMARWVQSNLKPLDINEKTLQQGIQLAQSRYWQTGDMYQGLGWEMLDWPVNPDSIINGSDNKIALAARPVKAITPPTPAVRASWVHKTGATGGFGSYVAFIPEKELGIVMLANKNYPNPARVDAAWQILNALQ
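20 mM phosphate pH 7.0 + 0.01% (detergent screen) or 0.0001% Triton X-100; 5.3 nM AmpC reagent; cpd preinc 15 min RT; nitrocefin (800 uM stock) to start; A480 q20 s × 4 min; Activity was normalised to no-enzyme and no-compound control wells.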
SARS PLP yeast – qHTS of Yeast-based Assay for SARS-CoV PLP. S. cerevisiae expressing SARS-CoV PLpro, growth rescue. Potency, µM (titrated, usually from 32.9 µM), actives largely listed as activators. actives 0.19% (n = 330,000). AID 485353, 2010; calls by dose curve; further: nearly all actives have a fitted effect of over 55% in size
AmpC inh no detg – qHTS Inhibitors of AmpC Beta-Lactamase (assay without detergent). AmpC nitrocefin hydrolysis, absorbance 480 nm, 0.0001% Triton. Potency, µM (doses to about 57.1 µM), most hits filed as inhibitors. AID 485341, 2010. P00811. actives 0.52% (n = 330,000); further: nearly all actives have a fitted effect of over 20% in size
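AmpC (5.3 nM in the dispensed reagent) in 20 mM phosphate pH 7.0 with 0.01% (detergent screen) or 0.0001% Triton X-100 was preincubated with compounds for 15 min at room temperature. Nitrocefin was then added from an 800 uM solution, and hydrolysis was followed at 480 nm.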
Each line names hits and unclear results; the compound was inactive in the other large screens. Unless noted, the call rests on the fitted dose curve; in most records, active means well fitted curve in the direction sought with a large enough effect; inconclusive means small, poorly fitted or top-dose-only effect, or another doubt; inactive means no such curve, though single readings can be large; an effect the other way counts as inactive or inconclusive.

O=C(c1ccco1)N1CCN(C(=O)c2ccccc2OCc2ccccc2)CC1	none (no result: Pf growth 96h, Sm TGR inh, Pf growth 48h, AmpC detergent)
COc1ccccc1-n1c(/C=C/c2c(C)n(C)c3ccccc23)nc2ccccc2c1=O	none (no result: Pf growth 96h, Pf growth 48h, SARS PLP yeast, AmpC inh no detg)
COc1cccc(-c2cc(C(=O)Nc3cnn(Cc4ccc(F)cc4)c3)no2)c1	Pf growth 96h 2.08µM
O=C(/C=C/c1c(F)cccc1Cl)NCc1ccc2c(c1)OCO2	Sm TGR inh inconclusive
COc1ccc(Cn2c(-c3ccc(C)cc3)c[n+]3ccccc23)cc1	Pf growth 96h 0.104µM, Pf growth 48h 0.37µM
CCOc1ccc(-n2c(SCC(=O)Nc3ccc(F)cc3)nc3c([nH]c4ccccc43)c2=O)cc1	none (no result: Pf growth 96h, Pf growth 48h, SARS PLP yeast, AmpC inh no detg)
COCCN1CCn2c(nc3cc(NC(=O)c4cccs4)ccc32)C1	Sm TGR inh 18µM (no result: Pf growth 96h)
COc1ccc(NC(=O)CSCC(=O)Oc2c(OC)cccc2OC)cc1	none
COc1cccc2c1Oc1cc([N+](=O)[O-])cc(N(C)C(C)=O)c1C=C2	none
COc1ccc(NC(=O)C2(S(=O)(=O)c3ccc(C)cc3)CC2)c(OC)c1	none (no result: Pf growth 96h, Pf growth 48h, SARS PLP yeast, AmpC inh no detg)
Cc1cccc(N(CC(=O)O)CC(=O)O)c1	Pf growth 96h 13µM, Sm TGR inh inconclusive
CCCCS/C(=C(/C#N)C(N)=O)c1cc2c([nH]1)CCCC2	Sm TGR inh 10µM, Pf growth 48h 2.9µM (no result: Pf growth 96h)
Cc1c(C(=O)N2CCN(C(c3ccccc3)c3ccccc3)CC2)oc2ccccc12	Pf growth 96h 15µM, Pf growth 48h 6.6µM, AmpC inh no detg inconclusive
CCN(CC)C(=O)CC(c1ccc(N(C)C)cc1)c1c(OC)cc(OC)c2ccc(=O)oc12 (centres undefined)	Pf growth 96h 10µM, Pf growth 48h 8.3µM
COc1ccccc1NS(=O)(=O)c1ccc(N/N=C(\C)C(C)C)c([N+](=O)[O-])c1	Pf growth 96h inconclusive, Pf growth 48h 8.28µM, AmpC detergent inconclusive
Cn1cc(CN2CCCC(CO)(Cc3cccc(Cl)c3)C2)cn1 (centres undefined)	Pf growth 48h inconclusive
Cn1c(SCC(=O)N2c3ccccc3Sc3ccc(Cl)cc32)nnc1-c1ccco1	Pf growth 96h 1.47µM, Pf growth 48h 9.28µM
COC(=O)c1ccccc1NC(=O)CSc1nnc2cc(C)c3cc(C)cc(C)c3n12	none (no result: Pf growth 96h, Pf growth 48h, SARS PLP yeast, AmpC inh no detg)
Cc1ccc(-c2nnc3ccc(SCC(=O)N4CCc5ccccc54)nn23)cc1	AmpC detergent inconclusive
CC(=O)Nc1ccc(OCC(O)Cn2nc(C)c(C(C)=O)c2C)cc1 (centres undefined)	none (no result: Pf growth 96h)
CCN(CC)CCCNC(=O)c1sc2ncn(CC(=O)Nc3ccc(C)c(Cl)c3)c(=O)c2c1C	Pf growth 48h 13µM
COC(=O)C1CC(c2ccc(Cl)cc2)=NO1 (centres undefined)	none
Cc1ccc(NC(=O)CN2C(=O)C3CC=C(Cl)CC3C2=O)cc1 (centres undefined)	none
COc1cccc(/C=N/NC(=O)c2ccc(=O)n(C)c2)c1O	Pf growth 48h inconclusive, SARS PLP yeast inconclusive
FC(F)Sc1ccc(-n2cc(-c3ccccc3)[n+]3c2CCC3)cc1	Pf growth 96h 0.657µM, Pf growth 48h 1.17µM
CCc1cc(CNC(=O)CC2C(=O)NCCN2Cc2ccc(-c3ccccc3)cc2)on1 (centres undefined)	Pf growth 96h 2.08µM, Sm TGR inh inconclusive, AmpC detergent inconclusive
Cc1ccc2cc(CN(CC3CCCO3)S(=O)(=O)c3cccc4nsnc34)c(=O)[nH]c2c1 (centres undefined)	Pf growth 48h 9.28µM, AmpC detergent inconclusive
Cc1ccc(Cn2c(=O)c3cccnc3n(CC(=O)Nc3cc(Cl)ccc3C)c2=O)cc1	none (no result: Pf growth 96h, Pf growth 48h, SARS PLP yeast, AmpC inh no detg)
COc1cc(/C=N/NC(=O)c2cc(O)cc(O)c2)ccc1OC(=O)c1ccccc1	Pf growth 96h inconclusive, AmpC detergent inconclusive
COc1ccc(-c2cn3cc(C(=O)NN)ccc3n2)cc1	Pf growth 96h 4.65µM
CCc1ccc(NC(=O)CCn2c(-c3ccc(OC)cc3)cc(C(C)=O)c2C)cc1	none (no result: Pf growth 96h, Pf growth 48h, SARS PLP yeast, AmpC inh no detg)
COc1nsnc1NS(=O)(=O)c1ccc(NC(=S)NC(=O)c2cccnc2)cc1	Pf growth 48h inconclusive (no result: Sm TGR inh)
Cc1cc2c(=O)n(C)c(SCC(=O)NC3CCCC3)nc2s1	Pf growth 48h inconclusive
